Assay results as given in PubChem BioAssay AID488841 (Sanford-Burnham Center for Chemical Genomics, 2010).
About 380 (27%) of roughly 1,400 compounds were called active.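 How the source made its calls: active means mean inhibition above 50% across duplicate retests at 10 µM; inactive means the rest.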 Some of the results follow.

Assay: inhibition of NALP1/ASC/caspase-1 reporter signal in yeast, confirmation, NALP1 inhibitor project, S. cerevisiae, luminescence, single concentration (AID 488841);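 further: plate controls were DMSO in galactose medium for no effect and cells in plain SD medium for full effect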
Settings: S. cerevisiae NALP1/ASC/Caspase-1 reporter, beta-gal luminescence; at 10 µM; active compounds read high

inhibition, inactive:
Cc1[nH][nH]c(=O)c1C(c1c(C)[nH][nH]c1=O)c1cn(Cc2ccc(Cl)c(Cl)c2)c2ccccc12 35.5%
Cc1ccc2cc(CN(Cc3ccco3)C(=O)NC3CCCCC3)c(=O)[nH]c2c1C 18.7%
Cc1cc(Cl)c(OCCCn2ccnc2)c(Br)c1 38.1%
O=[N+]([O-])c1cc(Cc2ccccc2)cc(C=Nc2ccc(N3CCOCC3)cc2)c1O 47.5%
CCCCSc1nnc(CCNC(=O)OC(C)(C)C)o1 42.2%
Cn1c2c(c(=O)n(C)c1=O)C(NC(=O)C(C)(C)C)(C(F)(F)F)C(=O)N2 (stereo not drawn) 24.3%
COc1ccc(-c2[nH]ncc2CN2CCC(OCc3ccccn3)CC2)c(F)c1 23.8%
Cc1ccc(NCC(=O)Nc2c(C)n(C)n(-c3ccccc3)c2=O)cc1S(=O)(=O)N(C)C 15.9%
CC(C)c1nc2sc3c(=O)[nH]cnc3c2c2c1CCC2 22%
CC(C)(C)C(=O)NC1CCN(S(=O)(=O)c2ccc(C(F)(F)F)cc2)CC1 18.1%
O=C1/C(=C/c2cccnc2)SC(=S)N1C1CCS(=O)(=O)C1 (stereo not drawn) 44.6%
CC[N+]1(CC)CC2=Cc3c(ccc4ccccc34)CC2C1 (stereo not drawn) 14.5%
CC(C)(C)c1ccc(COn2c(=O)c(-c3ccco3)[n+]([O-])c3ccccc32)cc1 12.9%
Cc1c([N+](=O)[O-])c(C(=O)Nc2ccc3c(c2)OCCO3)nn1C 27.4%
CC(=O)c1ccc(NC(=O)/C=C/c2ccc(C)cc2)cc1 48.6%
O=S(=O)(Cc1cc(Sc2ccccc2)nc(-c2ccccc2)n1)c1ccccc1 19.4%
O=C(NCCCN1CCc2ccccc2C1)Nc1ccc(Br)cc1 25.1%
CCN(C(=O)COC(=O)c1cccnc1Nc1cccc(C(F)(F)F)c1)C1CCS(=O)(=O)C1 (stereo not drawn) 45.4%
COCC(=O)n1nc(-c2ccc(Cl)cc2)nc1NCc1ccc(F)cc1 49.8%
CCCOc1ccc(OCCSc2ncccn2)cc1 39.4%
Cc1cccc(N/C=C/C(=C(C#N)C#N)N(C)C)c1 30.9%
CC(C)NC(=O)/C(C#N)=C/c1cccc(NC(=O)c2ccccc2Cl)c1 41.1%
O=C(c1ccc(Cl)c([N+](=O)[O-])c1)N(c1ccccn1)c1ccccn1 24.1%
COc1cccc(CN(C)CC(=O)Nc2cccc(S(N)(=O)=O)c2)c1OC 33.9%
O=C(CCSc1nc2cc(Cl)ccc2o1)N1CCOCC1 24.1%
CCOc1nc(-c2ccccc2Cl)ccc1C#N 42.2%
O=C(COC(=O)C1(c2ccccc2F)CCCC1)N1CCOCC1 17.6%
CSc1sc(C(=O)N2CCc3ccccc32)cc1S(=O)(=O)C(C)C 20.9%
O=P(CCCCCCCCCP(=O)(c1ccccc1)c1ccccc1)(c1ccccc1)c1ccccc1 39%
O=C(COC(=O)c1cccs1)Nc1nc(-c2ccccc2)cs1 34%
Clc1ccc(N2CCN(c3cnc4ccccc4n3)CC2)cc1 37.4%
OCCN(CCO)c1ncnc2c1oc1ccc(Br)cc12 31.3%
CCOc1ccccc1C(=O)OCC(=O)Nc1ccc(N2CCCCC2)cc1 36.1%
CC(C)(C#CCN1CCCCC1)OCCOC(c1ccccc1)c1ccccc1 28.1%
Cc1cc(N/N=C/c2cccc(Cl)c2)nc(NCc2ccccc2)n1 44.8%
Cc1cc(C=C2C(=O)c3ccccc3C2=O)c(C)n1C 39%
Cc1cc(Nc2ccccc2)nn1C(=O)c1ccccc1 44.5%
Cc1ccc(C(=O)NCCCNc2ccc(C(F)(F)F)cc2[N+](=O)[O-])cc1 31.8%
O=C(NC1CCCC1)c1ccc(CN2CCOCC2)cc1 33.8%
COc1ccc(-c2nc(N)n(S(=O)(=O)c3ccc(C)cc3)n2)cc1 44.7%
CCOC(=O)c1c(C(F)(F)C(F)(F)C(F)(F)C(F)(F)F)n[nH]c1C 30%
O=C(Nc1nc(-c2ccncc2)cs1)c1ccc(S(=O)(=O)N2CCOCC2)cc1 28.9%
CCC(C)(C)NCC(=O)Nc1ccc(OC(F)(F)F)cc1 36.4%
O=C(NC(Cc1c[nH]c2ccccc12)C(=O)O)/C(=C\c1ccc2c(c1)OCO2)NC(=O)c1ccccc1 (stereo not drawn) 32.5%
COc1ccccc1NC(=O)C1=C(C)NC(=O)NC1c1cccs1 (stereo not drawn) 27.1%

inhibition, active:
CC1CC1C(=O)Nc1nc(-c2ccccc2)cs1 (stereo not drawn) 66.7%
c1ccc2[nH]c3cc4ncnc4cc3nc2c1 52.8%
CCCCCCCCCCCCCCCC[n+]1cccc2ccccc21 95%
CC(C)C(=O)Nc1ccc(Nc2ccccc2)cc1 58.4%
CN(C)CCCN(C(=O)c1ccc2c(c1)CCCC2)c1nc2ccc(Cl)cc2s1 78.2%
Cc1[nH]n(-c2ccccc2)c(=O)c1C(C[N+](=O)[O-])c1ccc(Br)cc1 (stereo not drawn) 66.2%
CC(C)(C)c1nnc(N/N=C/c2cc(Br)ccc2O)n(N)c1=O 53.5%
Clc1cccc(OCCN2CCN(CCOc3cccc(Cl)c3)CC2)c1 60.4%
Cc1ccc(-n2nnnc2C(Cl)c2nnnn2-c2ccc(C)cc2)cc1 71.5%
COc1ccccc1OCC(=O)NCCSCc1ccccc1Cl 55.5%
CCN1/C(=C\c2ccc3ccccc3[n+]2CC)Sc2cc(C)ccc21 98.2%
CC(=O)c1ccc(NC(=O)Nc2ccc(Cl)cc2)cc1 53.4%
Cc1ccc(OCCCCN(C)Cc2ccccc2)c(Br)c1 61.5%
Nc1nc(-c2ccc(Oc3ccccc3)cc2)cs1 98.5%
CCCCCCCCCCCCCCCCn1cc[n+](C)c1 84.8%
CCSc1nnc(NC(=O)c2ccccc2)s1 83.2%
CC(C)NC(=O)CCCOc1ccc(Cl)cc1Cl 54.9%
Cc1ccc2occ(C(=O)c3ccco3)c(=O)c2c1 58.4%
Cc1cc(Br)ccc1OCCCCN1CCC(C)CC1 52.2%
COc1ccccc1N1CCN(CCCCCCOc2ccc(F)cc2)CC1 63.4%
Nc1nc(NCc2ccco2)nc(N2CCCCCC2)c1[N+](=O)[O-] 62.6%
CCC(C)c1ccc(OCCn2ccnc2)cc1 (stereo not drawn) 58.6%
CCOc1ccc(C(=O)C(CN2CCOCC2)c2ccccc2)cc1 (stereo not drawn) 51.9%
